Results: publication PMC4336329 (PLoS ONE, 2015)
The whole screen tested about 310,000 compounds, of which about 14,000 (4.5%) showed an effect of 50% or more. Effects have a minus sign here. Shown is part of a subset that was picked to be rich in strong results.

What follows are compounds tested against human ether-à-go-go-related gene (hERG) potassium channel (human, UniProt Q12809) (assay: primary screen, population patch clamp on CHO cells stably expressing hERG; higher = less effect of the substance).
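Note: peak tail current of the secondary pulse compared with the same well before compound.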

Sequence of human ether-à-go-go-related gene (hERG) potassium channel (Q12809 whole entry, looked up): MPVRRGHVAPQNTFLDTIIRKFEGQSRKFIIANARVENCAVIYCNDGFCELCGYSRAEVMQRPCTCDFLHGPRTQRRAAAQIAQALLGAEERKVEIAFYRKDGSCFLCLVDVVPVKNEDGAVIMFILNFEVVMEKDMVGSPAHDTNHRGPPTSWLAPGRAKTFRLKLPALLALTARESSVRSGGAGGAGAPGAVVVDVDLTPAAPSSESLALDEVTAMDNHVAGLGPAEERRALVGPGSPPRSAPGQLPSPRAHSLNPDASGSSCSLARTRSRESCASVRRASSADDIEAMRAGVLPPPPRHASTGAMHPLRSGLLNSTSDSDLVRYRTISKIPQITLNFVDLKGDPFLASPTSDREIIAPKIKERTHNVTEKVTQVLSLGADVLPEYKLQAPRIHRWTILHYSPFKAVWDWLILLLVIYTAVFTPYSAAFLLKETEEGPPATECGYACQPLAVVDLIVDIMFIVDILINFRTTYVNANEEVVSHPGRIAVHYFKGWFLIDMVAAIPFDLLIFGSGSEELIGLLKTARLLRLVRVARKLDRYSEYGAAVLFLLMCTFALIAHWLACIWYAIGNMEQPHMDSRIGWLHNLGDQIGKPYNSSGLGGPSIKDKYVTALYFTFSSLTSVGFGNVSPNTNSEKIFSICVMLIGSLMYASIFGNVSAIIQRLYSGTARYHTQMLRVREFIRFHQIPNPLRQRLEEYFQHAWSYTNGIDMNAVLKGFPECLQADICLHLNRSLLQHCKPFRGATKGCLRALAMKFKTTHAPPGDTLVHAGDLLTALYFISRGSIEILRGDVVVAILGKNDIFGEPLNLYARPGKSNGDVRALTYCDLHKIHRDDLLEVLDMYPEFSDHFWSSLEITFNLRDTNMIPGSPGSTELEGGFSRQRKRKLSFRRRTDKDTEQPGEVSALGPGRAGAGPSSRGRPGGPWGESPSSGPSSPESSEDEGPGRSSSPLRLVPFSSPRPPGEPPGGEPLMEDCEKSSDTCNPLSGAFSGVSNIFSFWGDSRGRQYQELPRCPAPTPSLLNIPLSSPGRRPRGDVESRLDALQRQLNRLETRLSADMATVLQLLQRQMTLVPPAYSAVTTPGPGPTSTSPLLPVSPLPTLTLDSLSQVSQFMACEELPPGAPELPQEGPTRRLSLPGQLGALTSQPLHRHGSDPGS

Row | Compound | hERG current change (%, negative = inhibition) at 10uM [%]
1 | COc1ccc([N+](=O)[O-])cc1N(CC(O)CN1CCOCC1)S(=O)(=O)c1ccccc1 (stereo not shown) | 20
2 | COc1ccccc1C(CNC(=O)c1ccc(NS(=O)(=O)c2ccc(F)c(C)c2)cc1)N1CCCC1 (stereo not shown) | -58.1
3 | CCc1nnc(NC(=O)CSc2nnc(-c3ccc(S(=O)(=O)N4CCCC4)cc3)n2CC)s1 | 8.86
4 | CCCOc1ccc(C(C)=O)cc1CN1CCOCC1.Cl | 2.99
5 | O=[N+]([O-])c1ccc(C[n+]2c(-c3ccccc3)cc(-c3ccccc3)cc2-c2ccccc2)cc1.[O-][Cl+3]([O-])([O-])[O-] | -25.8
6 | Cc1ccc(C)c(NS(=O)(=O)c2cc(C(=O)N3CCc4ccccc4C3)ccc2Cl)c1 | 8.24
7 | COCCCNC(=O)CC(NS(=O)(=O)c1ccc(Cl)cc1)c1ccc(OC)cc1 (stereo not shown) | -0.0404
8 | CCOC(=O)C1CCN(Cc2ccc(OCc3ccccc3)cc2)CC1.O=C(O)C(=O)O | -62
9 | CC1CCN(c2nc3ccc(C(=O)NCCCN4CCCCC4)cc3s2)CC1 | -50
10 | Cc1cc(N2CC(C)OC(C)C2)n2cc(-c3ccccc3)nc2n1 (stereo not shown) | -61.7
11 | Cl.O=C1[C@H]2CCCC[C@H]2C(=O)N1CCCCN1CCN(c2nsc3ccccc23)CC1 | -74.3
12 | CC(C)=C1C2CCC1C(C(=O)Nc1cc(C)cc(C)c1)C2C(=O)O (stereo not shown) | 14
13 | CCCN(CCC)CC(O)Cn1c2ccccc2c2ccccc21 (stereo not shown) | -32.1
14 | Cc1ccc2c(C)c(C(=O)N(Cc3ccncc3)CC3CCCO3)oc2c1C (stereo not shown) | -51.9
15 | COc1ccccc1-c1cc(-c2ccc(O)cc2)nc(N)c1C#N | 13.9
16 | O=S(=O)(c1cccs1)N1CCN(c2ccc(F)cc2)CC1 | -43.1
17 | CNC(=S)NNC(=O)c1cccn(Cc2cccc(C(F)(F)F)c2)c1=O | 22.2
18 | O=C(NCc1ccco1)NC12CC3CC(CC(C3)C1)C2 | 14.5
19 | Cc1nc(-c2ccc(Cl)cc2)sc1C1(C)CC(c2ccc(C#N)cc2)=NO1 (stereo not shown) | -29.2
20 | CS(=O)(=O)Nc1ccc(C2=NN(C(=O)c3ccco3)C(c3ccc(F)cc3)C2)cc1 (stereo not shown) | -81.1
21 | Cc1ccc2nc(-c3ccccc3)nc(SC(C)C(=O)NCc3cccs3)c2c1 (stereo not shown) | 11.7
22 | COc1ccc(C2CC(c3cccs3)=NN2C(=O)CSc2nncn2C)cc1OC (stereo not shown) | 4.67
23 | COc1ccc(-c2nc(CN3CCN(C(=O)c4ccco4)CC3)c(C)o2)c(OC)c1C | -18
24 | O=C(CN1CCN(c2ccc(F)cc2)CC1)Nc1ccc2c(c1)OCCO2 | 4
25 | O=C(Nc1cc(S(=O)(=O)N2CCOCC2)ccc1N1CCOCC1)c1cnccn1 | -42.7

Row | Compound | hERG current change (%, negative = inhibition) at 10uM [%]
26 | CC(C)(C)NS(=O)(=O)c1ccc(OCC(=O)NCCC2=CCCCC2)cc1 | -14.1
27 | O=C1C=C(Nc2ccc(Cl)cc2)CC(c2ccc(Cl)cc2)C1 (stereo not shown) | -2.27
28 | CCCCC(=O)C1CCN(Cc2ccccc2)CC1 | -34.5
29 | CN(Cc1nc2ccc(F)cc2[nH]1)Cc1nc(CC2CC2)no1 | -12.3
30 | CCOC(=O)C1(CCOc2ccccc2)CCN(Cc2cccs2)CC1 | -81.8
31 | Cc1cc(NC(=O)c2cc([N+](=O)[O-])ccc2Cl)no1 | 8.65
32 | O=C(Nc1cccc(S(=O)(=O)N2CCOCC2)c1)c1ccccc1[N+](=O)[O-] | 0.195
33 | CC1(C)C2CCC1(C)C(OC(=O)CCn1ccnc1)C2 (stereo not shown) | -25.5
34 | O=C1Nc2ccccc2/C1=C/c1cnc(-c2ccccc2)[nH]1 | 26.2
35 | Cc1ccc(S(=O)(=O)NCC(c2cccnc2)N2CCN(Cc3ccccc3)CC2)cc1 (stereo not shown) | -73.1
36 | COc1ccc(-c2cc3nc(-c4ccccc4)cc(N4CCC(O)CC4)n3n2)cc1 | -7.45
37 | O=C(CSc1ncnc2scc(-c3ccccc3)c12)Nc1ccc(C(=O)O)cc1 | 8.17
38 | CCC(C)(C)n1nnnc1C(c1ccccc1OC)N1CCN(C(=O)c2ccco2)CC1 (stereo not shown) | -32.6
39 | Cc1c(NS(=O)(=O)c2cccc(C(=O)Nc3ccccc3)c2)c(=O)n(-c2ccccc2)n1C | -11
40 | CC(C)(O)C#Cc1ccc(C(=O)Nc2ccc3c(c2)OCO3)s1 | 22.7
41 | CCO[C@H]1OC(C(=O)N2CCOCC2)=C[C@@H](C2CC2)[C@@H]1CCCO | 19.9
42 | Fc1ccc(N2CCN(Cc3ccc4c(c3)OCO4)CC2)cc1 | -51.3
43 | CCN(CC)CCCNC(=O)c1oc2ccc3c(c2c1C)C(O)CC(C)(C)O3 (stereo not shown) | -4.08
44 | COCCCNC(=O)CN(c1cc(Cl)ccc1OC)S(C)(=O)=O | 17.4
45 | COc1ccc(O[C@H]2C=C[C@@H](c3ccccc3)O[C@@H]2CO/N=C/C[C@@H]2C=C[C@H](OC(C)=O)[C@@H](COC(C)=O)O2)cc1 | -9.17
46 | CC1CCCCN1S(=O)(=O)c1ccc(S(=O)(=O)N2CCCC2)cc1 (stereo not shown) | 5.9
47 | O=C(N1CCC(n2nc(-c3ccccc3)oc2=O)CC1)C1(c2ccccc2)CC1 | -17.5
48 | Cc1ccc(S(=O)(=O)NCC(=O)Nc2ccc3c(c2)OCO3)cc1 | 8.87
49 | COc1ccc(CC(=O)NNC(=O)CCc2ccccc2)cc1OC | 14.8
50 | COc1ccc(N2CCN(C(=O)CSc3nnc4c5cc(C)ccc5n(C)c4n3)CC2)cc1 | -13.9

Row | Compound | hERG current change (%, negative = inhibition) at 10uM [%]
51 | COc1cc(OC)c(OC)cc1CNC(C)C(O)c1ccccc1.Cl (stereo not shown) | 12.6
52 | CCCN1CCC(=O)N(CCSc2ccc(NC(C)=O)cc2)CC1 | 6.8
53 | COc1ccc(CN(CCC(c2ccccc2)C2CCOC(C)(C)C2)C(C)=O)cc1 (stereo not shown) | -11.6
54 | Cc1ccc(S(=O)(=O)N2CCN(c3ccc(C(F)(F)F)cc3[N+](=O)[O-])CC2)cc1 | -30.8
55 | CC(=O)c1cccc(CN2CCN(CCC(C)C)C(CCO)C2)c1 (stereo not shown) | -29
56 | O=C(CCNC(=O)C1CCN(S(=O)(=O)c2ccc(F)cc2)CC1)Nc1nccs1 | 15.5
57 | O=C(OCc1cccc(Cl)c1)c1cc([N+](=O)[O-])ccc1N1CCOCC1 | -38.7
58 | CC(N)Cc1ccccc1Sc1ccc(O)cc1.O=C(O)C(=O)O (stereo not shown) | -35.5
59 | CCCOc1ccc(-c2c(C(=O)N/N=C/c3ccccc3)nnn2-c2nonc2N)cc1 | 4.98
60 | COc1cc(OC)c(C2N(c3ccccn3)C(=O)C3CCCN32)cc1OC (stereo not shown) | 13.8
61 | N#CC1(CCCN2CCCCC2)c2ccccc2CCc2ccccc21.O=C(O)C(=O)O | -52.7
62 | O=C(Nc1cccc2c1CCCC2)c1ccc(Cl)c([N+](=O)[O-])c1 | 5.81
63 | CN(C)C(CNC(C(=O)Nc1ccc(F)cc1)c1ccccc1)c1ccccc1 (stereo not shown) | -70.6
64 | Cc1oc(-c2ccc(Cl)cc2)nc1CN1CCC(C(=O)NCc2ccco2)CC1 | -71.2
65 | CCNS(=O)(=O)c1ccc(NC(=O)Nc2cccc(OC)c2)cc1 | 8.01
66 | Cc1ccc2[nH]c3c(N4CCOCC4)ncnc3c2c1 | -0.757
67 | CCOC(=O)c1sc2nc(C)nc(NC3CCC(O)CC3)c2c1C (stereo not shown) | 2.9
68 | CN(C)C1=NCCN1CCCC1CCCC1 | -51
69 | O=C(C1CCC1)N1CCN(S(=O)(=O)c2ccc(Br)cc2Cl)CC1 | -21.8
70 | COCc1cc(C)nc(N/N=C/c2ccc(Cl)c(Cl)c2)c1C#N | 12.4
71 | O=C(O)CCc1nnc2n(Cc3ccc(F)cc3)c(=O)c3ccccc3n12 | 6.3
72 | COc1ccc(CNS(=O)(=O)c2ccc(S(=O)(=O)N3CCCCC3)cc2)cc1 | 7.34
73 | CC(Cc1cnccn1)NCc1c(C(=O)N2CCCCCCC2)nc2ccc(Cl)cn12 (stereo not shown) | -12.8
74 | CCOc1ccc(NS(=O)(=O)c2ccc(C(=O)N3CCC3)cc2)cc1 | -4.09
75 | Cc1ccc(S(=O)(=O)NNC(=O)c2csnn2)cc1 | 1.7

Row | Compound | hERG current change (%, negative = inhibition) at 10uM [%]
76 | O=C1NC(=Nc2ccccc2)/C(=C/c2ccco2)S1 | 12.4
77 | O=C(COc1ccccc1)N1CCCC1 | 15.6
78 | CC(C)(C)c1csc(NC(=O)c2ccc3nccnc3c2)n1 | -57.2
79 | Cc1[nH]n(-c2ccc([N+](=O)[O-])cc2)c(=O)c1/C=N/N1CCOCC1 | 0.128
80 | COc1ccc(NS(=O)(=O)c2cccc(C(=O)NCC(c3ccccc3OC)N3CCCC3)c2)cc1 (stereo not shown) | -55.4
81 | CC(=O)Nc1sc2c(c1C#N)CCC(C)C2 (stereo not shown) | -3.48
82 | CCN(CC)CCN(C(=O)Cn1nnc(-c2ccc(C)o2)n1)C(C(=O)NC(C)(C)C)c1cccs1 (stereo not shown) | -41.6
83 | Cc1cccc(NC(=S)N2CCN(S(=O)(=O)c3ccc(F)cc3)CC2)c1 | 16.7
84 | Cn1c(N)c(C(=O)COC(=O)CCc2nc3ccccc3s2)c(=O)n(C)c1=O | 5.93
85 | O=C(CCC1CCCN(Cc2ccc3c(c2)OCCO3)C1)NCc1ccc(F)c(F)c1 (stereo not shown) | -61.5
86 | CCOC(=O)C1=C(CC)Nc2ccccc2N=C1NC(=O)Nc1ccccc1OC | 13.8
87 | Cl.Fc1ccc(C(OCCN2CCCC2)c2ccc(Br)cc2)cc1 (stereo not shown) | -75.8
88 | CN(C)CCCN(C(=O)C1=COCCO1)c1nc2ccc(Br)cc2s1.Cl | -67.2
89 | CC(C)Oc1ccc(Br)cc1C(=O)N/N=C/c1c[nH]c2ccccc12 | 16.2
90 | Cc1cccn2c(=O)c(/C=C(\C#N)C(=O)NCc3ccccc3)c(N3CCC(C(N)=O)CC3)nc12 | -29.1
91 | COc1ccc(OC)c(N2C(=O)NC(=O)/C(=C/c3ccc([N+](=O)[O-])s3)C2=O)c1 | 12.9
92 | COc1cccc(C2c3[nH]c4ccccc4c3C[C@H]3C(=O)N(c4ccccc4C(=O)NCCCN4CCOCC4)C(=O)N23)c1 (stereo partly shown) | -19.9
93 | CCOc1ccccc1-n1c(SCC(=O)Nc2nccs2)nnc1-c1ccoc1C | -5.08
94 | COc1ccc(NC(=O)c2ccc(OC)cc2)cc1 | -30
95 | CC1=C[C@H]2OC(=O)[C@@H](C)[C@H]2C[C@@H]2[C@H]1C[C@@H](O)[C@@]2(C)O | 6.22
96 | Cc1ccc(-c2cc(C(=O)N3CCCc4ccccc43)no2)cc1 | -75.6
97 | O=C(O)c1ccc2c(c1)S(=O)(=O)c1ccccc1C2=O | 17
